Bioassay records as filed in PubChem BioAssay.
Hits are enriched below; roughly 2.3% of the tested compounds scored in any of these assays.
M1 antag = human M1 muscarinic receptor antagonists, primary screen, CHO-K1 cells, Fluo-8 calcium fluorescence, 1536-well | Muscarinic acetylcholine receptor M1 (Homo sapiens), P11229 | CHO-K1 hM1, ACh EC80 antagonist | inhibition, % at 3 µM | 360,000 compounds, 1.3% hits;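 active = percent inhibition above its own plate's cutoff, namely the mean of that plate's compound wells plus 3 SD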;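 also: peak over basal fluorescence ratio during 140 s after agonist addition; 0% = ACh EC80 plus DMSO and 100% = DMSO alone without agonist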
Target sequence (P11229 whole entry, looked up): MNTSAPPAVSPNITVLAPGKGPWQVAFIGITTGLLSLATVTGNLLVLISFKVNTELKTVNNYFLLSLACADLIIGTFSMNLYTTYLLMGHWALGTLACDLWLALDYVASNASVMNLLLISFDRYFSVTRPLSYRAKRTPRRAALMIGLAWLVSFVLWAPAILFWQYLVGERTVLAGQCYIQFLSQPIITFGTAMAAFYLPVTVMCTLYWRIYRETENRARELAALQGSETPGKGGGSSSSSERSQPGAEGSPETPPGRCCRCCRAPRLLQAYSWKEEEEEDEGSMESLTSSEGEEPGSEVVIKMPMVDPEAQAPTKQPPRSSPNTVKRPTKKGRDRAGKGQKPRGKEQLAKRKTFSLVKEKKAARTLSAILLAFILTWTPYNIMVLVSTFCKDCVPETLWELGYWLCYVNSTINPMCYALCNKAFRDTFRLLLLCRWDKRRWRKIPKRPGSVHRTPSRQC
CHO-K1 Ca antag = counter-screen for M1 antagonists: effect in parental CHO-K1 cells; 360,000 compounds, 0.6% hits; ATP-induced calcium, Fluo-8 fluorescence; inhibition, % at 3 µM; AID 602250;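 active = inhibition above a per-plate cutoff, the plate's mean sample inhibition plus 3 SD, cut at about 24% in these data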;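 also: 0% = DMSO plus EC80 ATP and 100% = DMSO alone without ATP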
CHRM1 PAM = human M1 muscarinic receptor positive allosteric modulators, primary screen, CHO-K1 cells, Fluo-8 calcium fluorescence, 1536-well; Muscarinic acetylcholine receptor M1 (Homo sapiens), P11229; CHO-K1 hM1, ACh EC20; 0% = ACh EC20, 100% = maximal ACh; activation, % at 3 µM; 360,000 compounds, 0.088% hits; in the data active = activation above about 19%, passing the limit was not always enough
CHO-K1 Ca ag = counter-screen for M1 agonists: effect in parental CHO-K1 cells. Fluo-8 calcium fluorescence; scaled to maximal ATP response, vehicle zero. activation, % at 3 µM. 360,000 compounds, 0.48% hits; in the data active = activation above about 15%;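 also: untransfected CHO-K1 host cells lacking M1 receptor as counterscreen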
M1 PAM parental = nonselective calcium activators in parental CHO-K1 cells, primary screen, counter-screen for M1 PAM project, cell-based, Fluo-8 calcium fluorescence, full deck, 1536-well. ATP EC20; 0% at ATP EC20, 100% at ATP max. activation, % at 3 µM. 360,000 compounds, 0.02% hits;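 active = activation above the run cutoff, the mean activation of all test compounds plus 3 SD, cut at about 40% in these data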;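 also: peak over basal fluorescence ratio in a 140 s read after ATP addition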
M1 ag = human M1 muscarinic receptor agonists, primary screen, Fluo-8 calcium fluorescence, CHO-K1 cells, HTS. CHO-K1 hM1, agonist mode; 0% DMSO, 100% acetylcholine EC100. activation, % at 3 µM. 360,000 compounds, 0.33% hits. Muscarinic acetylcholine receptor M1 (Homo sapiens), P11229. AID 588814, 2011;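 active = activation above the run's mean compound activation plus 3 SD, cut at about 16% in these data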;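 also: peak over basal fluorescence ratio within a 140 s kinetic read after compound addition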
Numbers without * were called inactive; . = no result shown.

SMILES	M1 antag	CHO-K1 Ca antag	CHRM1 PAM	CHO-K1 Ca ag	M1 PAM parental	M1 ag
C[C@@]12C(=O)Nc3ccc(F)cc3C(=O)N1[C@H]1c3cc(Cl)ccc3OC[C@@H]1[C@@H]2c1ccccc1	21	-23	-16	1	22	-5
Cc1ccc(C(=O)N/C(=C\c2ccccc2)C(=O)NCCN2CCOCC2)cc1	-16	-18	14	1	24	-2
CCOC(=O)C1=CCN(S(=O)(=O)c2ccccc2Br)C1c1ccc(Cl)c(Cl)c1 (stereo not given)	13	29*	-6	1	2	-4
COc1ccc(NC(=O)C2CCN(c3nc(-c4ccc(OC)cc4)no3)CC2)cc1	18	9	-12	0	1	-4
Cc1cccc(Cn2c(N3CCCCC3C)nc3c2c(=O)[nH]c(=O)n3C)c1 (stereo not given)	32*	2	-28	0	3	-10
Cc1cc(C)c(S(=O)(=O)N2CCCC(C(=O)NCc3cccnc3)C2)c(C)c1 (stereo not given)	34*	-7	-16	7	3	-4
COc1cc(C2NC(=O)NC(C)=C2C(=O)OCC2CCCCC2)ccc1O (stereo not given)	-10	-8	8	20*	8	4
O=C(NN=Cc1ccc(F)cc1)c1cccc(S(=O)(=O)N2CCCC2)c1	36*	-1	-16	1	-5	-5
NC(=O)C1CCN(C(=O)CSc2nc3ccccc3s2)CC1	8	24*	-4	0	-7	0
CC1CCN(C(=O)CN2C(=O)c3ccccc3S2(=O)=O)CC1	-19	2	-4	0	-3	-1
CCOc1ncccc1C(=O)OCc1ccc(C(=O)OC)cc1	-1	13	7	0	2	-4
Cc1ccc2c(c1)C1(SC(C)C(=O)N1c1ccc(Cl)cc1)C(=O)N2 (stereo not given)	25	0	-26	2	12	-12
O=C(Cc1ccc(NS(=O)(=O)c2cccc(C(F)(F)F)c2)cc1)NCCN1CCOCC1	-2	-4	6	1	7	-5
CCS(=O)(=O)N1CCN(c2ncnc3sc(C)c(C)c23)CC1	-17	-21	3	4	18	-2
CCN(CC)CC(C)(C)C(=O)/C=C/c1ccc(/C=C/C(=O)C(C)(C)CN(CC)CC)cc1	15	25*	-9	0	-9	-8
CCCc1cc(C(=O)Nc2cc(OC)ccc2OC)cs1	-5	25*	1	-1	-29	-5
C[C@]12C(=O)N(c3ccc(F)cc3)C(=O)N1[C@H]1c3ccccc3OC[C@@H]1[C@H]2c1ccccc1	-15	-28	13	3	44*	1
O=C(NCCO)N1c2ccccc2Sc2ccccc21	-10	-2	8	1	10	-5
Cc1nnc(N2CCCC(C(=O)NCc3ccc(OC(C)C)cc3)C2)c2nn(-c3ccccc3)c(C)c12 (stereo not given)	41*	-22	-20	-1	12	-6
CCCS(=O)(=O)NC(=O)C1(C)CCN(C(=O)c2ccc(C#N)cc2)C1 (stereo not given)	-14	-14	8	1	20	1
Fc1ccc(NC(=S)Nc2ccc(F)c(Cl)c2)cc1Cl	24*	28*	-12	10	3	6
COc1ccc(CC(=O)N2CCN(S(=O)(=O)c3cc(Cl)ccc3Cl)CC2)cc1	11	-1	2	3	-10	1
O=c1[nH][nH]c2c1C(c1ccc(Cl)c(Cl)c1)OC(CCc1ccccc1)C2 (stereo not given)	.	-13	.	0	13	.
C(C#CCCCCCCCCC[n+]1ccccc1)#CCCCCCCCCC[n+]1ccccc1	98*	-6	-27	1	15	-5
COc1ccccc1CNS(=O)(=O)c1ccc2c(c1)CC(C)N2C(=O)C1CCC1 (stereo not given)	32	31*	-15	14	-10	5
